Sampled rows, rich in hits. Any-hit rate of the full collection: about 4.8%.
DAX1 inh-1: inhibitors of DAX1 repression of SF-1 activated StAR promoter | HEK293T StAR-luciferase reporter, SF-1/DAX-1 repression relief | inhibition, % at 6.8 µM | hit rate 1.1% among 370,000;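 active = inhibition above the mean over all tested compounds plus 3 SD, cut at about 3.6% in these data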;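 note: 0% = DAX-1 cells with DMSO and 100% = cells lacking DAX-1 with DMSO; higher inhibition means more luminescence from relief of DAX-1 repression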
hcDAF-12 act: H. contortus DAF-12 activation, primary screen | HEK293 hcDAF-12 lit1-tk-luc reporter, luminescence; 0% DMSO, 100% Δ7-dafachronic acid | activation, % at 6.8 µM | hit rate 1.4% among 370,000 | AID 652067;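 active = activation above the mean of all tested compounds plus 3 SD, cut at about 5.5% in these data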;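 note: 100% = response to 3 µM Δ7-dafachronic acid high control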
DAX1 inh-2: NR0B1 (DAX1) inhibition | AID 504766 | hit rate 0.99% among 340,000 | inhibition, % at 6.75 µM | HEK293 Gal4-DAX1 luciferase reporter, luminescence;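 active = inhibition above the mean over all tested compounds plus 3 SD, cut at about 4.2% in these data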;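 note: 0% = DAX1-transfected cells with DMSO and 100% = empty-vector control cells with DMSO; inhibition shows as a rise in luminescence from relieved DAX1 repression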
Target sequence (P51843 207-470 limits assumed): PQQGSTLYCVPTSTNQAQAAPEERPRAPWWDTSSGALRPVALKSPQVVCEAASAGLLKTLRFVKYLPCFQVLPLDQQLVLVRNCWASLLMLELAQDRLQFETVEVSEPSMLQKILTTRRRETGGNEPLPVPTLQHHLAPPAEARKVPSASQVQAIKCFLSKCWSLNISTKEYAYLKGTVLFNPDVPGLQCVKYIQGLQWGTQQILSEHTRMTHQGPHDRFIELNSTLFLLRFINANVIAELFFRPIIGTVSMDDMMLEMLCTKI
hgDAF12 agonist: activates the H. glycines DAF-12 receptor ligand-binding domain. HEK293 GAL4-hgDAF12 UAS-luciferase reporter, agonist luminescence; normalized to butyrate control. activation, % at 6.8 µM. hit rate 1.8% among 370,000. AID 687014;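 active = activation above a cutoff set at the mean of all screened compounds plus 3 SD, cut at about 10% in these data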;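 note: 0% = DMSO wells and 100% = sodium butyrate wells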
ssDAF-12 act: activates DAF-12 receptor from parasite S. stercoralis; HEK293 ssDAF-12/GRIP1 lit1-tk-luc reporter, luminescence; % of 3 µM dafachronic acid response; activation, % at 6.8 µM; hit rate 1% among 370,000;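 active = activation above the mean over all tested compounds plus 3 SD, cut at about 0.9% in these data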;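 note: 0% = DMSO-only wells and 100% = 3 µM delta7-dafachronic acid wells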
SMARCA2 act: activators of SMARCA2 function. MG213 cells, MMTV-luciferase reporter, dexamethasone, overnight. activation, % at 9.1 µM. hit rate 1% among 370,000; in the data active = activation above about 7.8%;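 note: 0% = vehicle wells and 100% = reference activator wells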
* hit, by the source's call.

What do the screens show for `C[C@H](NC(=O)C1CC(=O)N(c2ccc3c(c2)OCO3)C1)C(=O)NC1CCCC1` (stereo not given in full)?
DAX1 inh-1: 0; hcDAF-12 act: 0; DAX1 inh-2: 0; hgDAF12 agonist: -1; ssDAF-12 act: -1; SMARCA2 act: -4

What do the screens show for `COc1cc(NC(=O)COC(=O)CC2CC3CCC2C3)cc(OC)c1` (stereo not given)?
DAX1 inh-1: -1; hcDAF-12 act: 0; DAX1 inh-2: 1; hgDAF12 agonist: 0; ssDAF-12 act: -1; SMARCA2 act: -4

Results for COc1ccccc1C(=O)Nc1nnc(-c2ccc3c(c2)CCCC3)o1 ?
DAX1 inh-1: -1; hcDAF-12 act: -2; DAX1 inh-2: 0; hgDAF12 agonist: 4; ssDAF-12 act: 0; SMARCA2 act: -1

How did NC(=O)N/N=C/c1ccccc1OC(=O)c1cc2ccccc2oc1=O do in these assays?
DAX1 inh-1: 2; hcDAF-12 act: 1; DAX1 inh-2: 1; hgDAF12 agonist: 4; ssDAF-12 act: -1; SMARCA2 act: 4

How did Cc1c(C(=O)Nc2cccc(F)c2)cnn1-c1ccccc1 do in these assays?
DAX1 inh-1: 2; hcDAF-12 act: 5; DAX1 inh-2: 3; hgDAF12 agonist: 10*; ssDAF-12 act: 1.6*; SMARCA2 act: 0

How did CSc1sc(C(=O)NN)c2c1C1(CCC2)SCCS1 do in these assays?
DAX1 inh-1: 0; hcDAF-12 act: 1; DAX1 inh-2: 5.8*; hgDAF12 agonist: 1; ssDAF-12 act: -1; SMARCA2 act: 7

How did CC1CCN(C(=O)COC(=O)c2ccc(F)c(S(=O)(=O)N3CCOCC3)c2)CC1 do in these assays?
DAX1 inh-1: -2; hcDAF-12 act: -2; DAX1 inh-2: 1; hgDAF12 agonist: -2; ssDAF-12 act: -1; SMARCA2 act: 3

Results for Cc1ccc(CCNC(=O)C2CCCN2S(=O)(=O)c2ccc3c(c2)CCC(=O)N3)cc1 (stereo not given) ?
DAX1 inh-2: -1

How did O=C(CN1CCOCC1)Nc1nc2ccc(Cl)cc2s1 do in these assays?
DAX1 inh-1: 0; hcDAF-12 act: -2; DAX1 inh-2: -1; hgDAF12 agonist: 0; ssDAF-12 act: -1; SMARCA2 act: 2

How did CC1=NN(C(=O)c2ccccc2Cl)C(O)(c2ccccc2)C1 (stereo not given) do in these assays?
DAX1 inh-1: 0; hcDAF-12 act: 0; DAX1 inh-2: 2; hgDAF12 agonist: 2; ssDAF-12 act: -2; SMARCA2 act: 0

How did CN1CCC(=NNC(=O)c2ccco2)CC1 do in these assays?
DAX1 inh-1: 2; hcDAF-12 act: 2; DAX1 inh-2: 3; hgDAF12 agonist: 8; ssDAF-12 act: 0; SMARCA2 act: 6

Results for O=C(Nc1nc2ccc(F)cc2s1)c1ccc(N2CCCC2=O)cc1 ?
DAX1 inh-1: 4.2*; hcDAF-12 act: 0; DAX1 inh-2: 1; hgDAF12 agonist: 4; ssDAF-12 act: -1; SMARCA2 act: 1

What do the screens show for `CC(=O)Nc1cncc(-c2ccc(CN(C)C)cc2)n1`?
DAX1 inh-1: 0; hcDAF-12 act: 0; hgDAF12 agonist: -2; ssDAF-12 act: -1; SMARCA2 act: 4

How did COc1ccc(Cl)cc1-c1nc(SCC(=O)NC(C)C(C)C)n[nH]1 (stereo not given) do in these assays?
DAX1 inh-1: 0; hcDAF-12 act: -1; DAX1 inh-2: 7.3*; hgDAF12 agonist: 0; ssDAF-12 act: -2; SMARCA2 act: -1

Results for NC(=O)c1nsc(C(=O)N(CC(=O)NC2CCCCC2)c2cccc(F)c2)c1N ?
DAX1 inh-1: 0; hcDAF-12 act: 0; DAX1 inh-2: 0; hgDAF12 agonist: 1; ssDAF-12 act: -1; SMARCA2 act: -3

Results for CC1Sc2ccc(C(=O)Nc3ccccc3OC(F)F)cc2NC1=O (stereo not given) ?
DAX1 inh-1: 4.3*; hcDAF-12 act: 0; DAX1 inh-2: 1; hgDAF12 agonist: 6; ssDAF-12 act: -1; SMARCA2 act: 0

What do the screens show for `COc1ccccc1CNC(=O)c1ccc2c(=O)n(CC3CCCO3)c(=S)[nH]c2c1` (stereo not given)?
DAX1 inh-1: 0; hcDAF-12 act: -1; DAX1 inh-2: -1; hgDAF12 agonist: -3; ssDAF-12 act: -1; SMARCA2 act: 2

What do the screens show for `Cc1ccc2nc(NC(=O)c3ccc(Cl)s3)sc2c1`?
DAX1 inh-1: 4.0*; hcDAF-12 act: 3; DAX1 inh-2: 9.8*; hgDAF12 agonist: 8; ssDAF-12 act: 0; SMARCA2 act: 2

Results for Cc1nnc(Nc2ccc(Cl)cc2)s1 ?
DAX1 inh-1: 0; hcDAF-12 act: -1; DAX1 inh-2: 2; hgDAF12 agonist: -1; ssDAF-12 act: -1; SMARCA2 act: 1

Results for NS(=O)(=O)c1ccc(CNC(=O)Cc2ccccc2[N+](=O)[O-])cc1 ?
DAX1 inh-1: 0; hcDAF-12 act: 5.6*; DAX1 inh-2: 1; hgDAF12 agonist: 4; ssDAF-12 act: 0; SMARCA2 act: 0

What do the screens show for `Cc1cc(C)nc(/N=C(\N)N2CCc3ccccc32)n1`?
DAX1 inh-1: 1; hcDAF-12 act: 1; DAX1 inh-2: 1; hgDAF12 agonist: 11*; ssDAF-12 act: -1; SMARCA2 act: 6

What do the screens show for `CC(C)C[C@@H]1NC(=O)[C@H]2C[C@]3(c4ccccc4)c4ccccc4N[C@H]3N2C1=O`?
DAX1 inh-1: 0; hcDAF-12 act: -1; hgDAF12 agonist: 0; ssDAF-12 act: -1; SMARCA2 act: -3

How did CC(=O)NC(CC(=O)Nc1ccc(S(=O)(=O)N2CCCCC2)cc1)c1ccccc1 (stereo not given) do in these assays?
DAX1 inh-1: 0; hcDAF-12 act: 0; DAX1 inh-2: 1; hgDAF12 agonist: -3; ssDAF-12 act: -1; SMARCA2 act: 2

How did NC(=O)Nc1ccccc1C(=O)N1CCC(O)(c2ccc(Cl)cc2)CC1 do in these assays?
DAX1 inh-2: 5.4*

How did CCCCN(CCCC)S(=O)(=O)c1ccc(C(=O)Nc2nnc(CSC)o2)cc1 do in these assays?
DAX1 inh-1: 0; hcDAF-12 act: -1; DAX1 inh-2: 4.2*; hgDAF12 agonist: -2; ssDAF-12 act: 0; SMARCA2 act: -4

Results for COc1ccc(C2c3[nH]c4ccccc4c3CCN2C(=O)c2cn3ccccc3n2)c(F)c1 (stereo not given) ?
DAX1 inh-1: 0; hcDAF-12 act: 4; DAX1 inh-2: 0; hgDAF12 agonist: 1; ssDAF-12 act: 1.5*; SMARCA2 act: 0

How did CSCCC(NC(=O)c1ccco1)C(=O)Nc1ccc(C)cn1 (stereo not given) do in these assays?
DAX1 inh-1: 3.8*; hcDAF-12 act: 3; DAX1 inh-2: 3; hgDAF12 agonist: 2; ssDAF-12 act: 0; SMARCA2 act: -1
